Drawing on PubChem BioAssay (NCI), this text covers growth for 40 compounds.

SMILES strings stand for the structures. This is part of a sample that, as a whole, favours compounds with a hit. Of some 83,000 tested, about 20% had one in any assay.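 96-well plates, one dose, 48 hours. Percent growth reported; active if below 10.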 A number with no mark means an inactive call. Active and inactive are the calls of the source.

The test system of the experiment is HL-60(TB) leukemia. Description: NCI-60 one-dose screen, 48 h (100 = growth as untreated, 0 = no growth, -100 = all killed). Conditions: 10 µM unless noted.
Consider `COc1c(Cl)cc(Cl)cc1Cl`, for which the growth was 98.7%. With `N#Cc1c(N)n2c(nc1=Nc1ccc(Cl)cc1)sc1cc(Cl)ccc12`, the growth was 117%. As for `Nc1c(C(=O)Nc2cccc(Cl)c2)sc2nc3c(cc12)C(O)CCC3` (stereo not given), the figure is 2.96% (active). As for `O=CN1N=C(c2cccc(Nc3ccnc4cc(Cl)ccc34)c2)CC1c1ccccc1` (stereo not given), the figure is -1.22% (active); as for `C=C(C)[C@@H]1CC[C@]2(C(=O)N3CCN(C)CC3)CC[C@]3(C)[C@H](CC[C@@H]4[C@@]5(C)C/C(=C/c6ccc(C(F)(F)F)cc6)C(=O)C(C)(C)[C@@H]5CC[C@]43C)[C@@H]12`, 94.1%; as for `CN1c2ccccc2S(=O)(=O)n2c(SCC(=O)Nc3nc4ccc(F)cc4s3)nnc21`, 105%. As for `COc1cc(C(=O)C(=O)c2cc(OC)c(O)c(OC)c2)cc(OC)c1O`, the figure is 99.7%; as for `Fc1ccc(Nc2ncnc3ccc(-c4cn[nH]c4)cc23)cc1Cl`, 83.7%; as for `COc1ccc(-c2nc3ccc(Cc4ccc5nc(-c6ccc(OC)cc6)[nH]c5c4)cc3[nH]2)cc1`, 9.66% (active). With `O=[N+]([O-])c1cccc(-c2cc(-c3cc(Br)ccc3O)[nH]n2)c1`, the growth was -17.1% (active). The figure for `CC(=O)N1N=C2N(Cc3ccccc3)C(=O)c3c(sc4c3CCCC4)N2C1c1cn(-c2ccccc2)nc1-c1ccc(Cl)cc1` (stereo not given) is 88.5%. In the case of `COc1cc(/C=C2\COc3ccc(O)cc3C2=O)cc(OC)c1`, the growth is 18.4%. The figure for `Clc1ccc(CN2COc3c(ccc4cccnc34)C2)cc1Cl` is -63.5% (active); for `CCCNC(=O)c1cn2ncnc(Nc3cc(C(=O)NC4CC4)ccc3C)c2c1C` it is 129%. As for `C=CC1CN2CCC1CC2C(O)c1ccnc2ccc(OC)cc12` (stereo not given), the figure is 103%. The figure for `CNC(=O)NN` is 64%. Regarding `O=C(/C=C/c1ccco1)Nc1ncc(Cc2ccc(F)cc2)s1`, the growth is -41.6% (active).

On to `COC(=O)[C@H](Cc1cn(C)cn1)NC(=O)[C@H](C)NC(=O)Nc1cc(C(F)(F)F)cc(C(F)(F)F)c1`, for which the growth is -70.4% [100 µM] (active). With `CCOC(=O)c1c[nH][nH]c1=O`, the growth was 110%. On to `COc1ccc(-c2cc(Cc3cccs3)c(=O)n(Cn3cncn3)n2)cc1`, for which the growth is 107%. As for `CN1C(=O)C2(Nc3cc(Cl)ccc3S2)c2cc(Cl)ccc21` (stereo not given), the figure is 97.8%; as for `O=C1COc2ccccc2C(=O)N1CCCCNc1ccccc1`, -36.5% (active); as for `Cc1c[nH]c(=O)n(Cc2nnc(CCC(=O)c3nc4ccccc4[nH]3)o2)c1=O`, -0.434% (active). As to `CC(=O)N1N=C(c2ccc(Cl)cc2)CC1c1sc(Cl)nc1Cl` (stereo not given), the growth is 89.5%. As for `NC(=O)NCC1CCCCC1`, the figure is 91.3%.

With `CCCCn1c(C(=O)c2c[nH]c3ccccc23)n[nH]c1=S`, the growth was 90.8%. Turning to `C=C(C)[C@H]1CC/C(C)=C/CC[C@]2(C)O[C@H]2CC/C(COC(C)=O)=C\C1=O`, the growth was 117%. As for `CN1CCN(C(=O)OCc2nc3c(N4CCOCC4)nc(Cl)nc3n2C)CC1`, the figure is -53.4% (active); as for `COc1cc(C[C@H]2COc3cc(O)cc(O)c3C2=O)ccc1O`, -35.5% (active).

For `COc1ccc(/C=C(/C(=O)c2ccc(Cl)cc2)C(=O)C(F)(F)F)cc1`, the growth was 106%. The figure for `O=C1Nc2ccc(Cl)cc2[C@@](C#CC2CC2)(C(F)(F)F)O1` is 96.5%. The figure for `Cc1c(C(C)(C)O)cn2ncnc(Oc3ccc(NC(=O)Nc4ccc(Cl)c(C(F)(F)F)c4)cc3)c12` is 26.6%; for `COc1ccc(N/C=C/C2=[N+](C)c3ccccc3C2(C)C)c(OC)c1` it is 99.3%; for `CCOC(=O)c1sc2nc(-c3cccc(O)c3)nc(N3CCOCC3)c2c1C` it is 78.3%. The figure for `C#CCNC(=O)[C@H](CC)[C@H]1CC[C@H](C)[C@H]([C@@H](C)[C@H](O)[C@H](C)C(=O)[C@H](CC)C2O[C@]3(C=CC(=O)[C@]4(CC[C@@](C)([C@H]5CC[C@](O)(CC)[C@H](C)O5)O4)O3)[C@H](C)C[C@@H]2C)O1` (stereo not given in full) is 1.79% (active); for `Cc1cc(C(C)(C)CC(C)(C)C)ccc1OCCOCC[N+](C)(C)Cc1ccccc1` it is -67.1% (active).

For `COc1ccc2c(c1)c(/C(O)=C1\COC(=O)C1=O)cn2Cc1ccc(F)cc1`, the growth was 85.6%. As for `CN1CCC(=C2c3ccccc3C=Cc3ccccc32)CC1`, the figure is 85.1%; as for `C=C(C)Cn1c(SCC(=O)c2cccs2)nc2sc3c(c2c1=O)CCCC3`, 63.2%; as for `Cc1nc2ccccc2c(/C=C/c2ccccc2)c1C(=O)/C=C/c1ccc(C(F)(F)F)cc1`, -26.9% (active).
